Measured values from paper PMC6664820, “Novel natural and synthetic inhibitors of solute carriers SGLT1 and SGLT2” (Pharmacology Research & Perspectives, 2019).
Out of some 1,900 compounds screened, about 40 (2%) showed an effect of 50% or more. The sample as a whole holds a higher share of strong results than the screen did.

target: human SGLT1 (hSGLT1) (human, UniProt P13866); assay: primary screen, percent of control activity; higher = less effect of the substance; design: single well; conditions: 50 µM
Sequence (P13866 whole entry, looked up): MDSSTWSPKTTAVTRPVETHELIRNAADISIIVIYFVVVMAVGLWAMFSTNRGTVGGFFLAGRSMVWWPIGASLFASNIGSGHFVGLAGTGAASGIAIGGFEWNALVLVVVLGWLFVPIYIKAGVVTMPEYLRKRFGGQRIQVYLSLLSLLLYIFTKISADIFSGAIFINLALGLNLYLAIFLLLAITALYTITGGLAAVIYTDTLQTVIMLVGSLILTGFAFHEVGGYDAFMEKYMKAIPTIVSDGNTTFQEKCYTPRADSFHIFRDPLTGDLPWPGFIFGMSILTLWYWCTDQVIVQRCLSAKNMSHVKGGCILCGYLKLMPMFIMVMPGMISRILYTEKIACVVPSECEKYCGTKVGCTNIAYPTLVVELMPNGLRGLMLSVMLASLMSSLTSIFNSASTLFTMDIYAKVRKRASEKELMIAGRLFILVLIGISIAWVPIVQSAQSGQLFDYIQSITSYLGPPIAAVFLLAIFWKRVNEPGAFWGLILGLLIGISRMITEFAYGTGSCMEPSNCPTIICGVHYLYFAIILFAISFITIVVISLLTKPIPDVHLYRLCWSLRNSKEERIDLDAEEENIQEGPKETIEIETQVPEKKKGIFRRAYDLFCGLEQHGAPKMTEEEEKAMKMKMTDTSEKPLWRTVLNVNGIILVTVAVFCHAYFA
Outline: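 Single-point screen at 50 µmol/L in CHO-hSGLT1 cells, with 160 µmol/L 1-NBD-glucose in glucose-free DMEM for 90 min at 37°C. Fluorescence from isopropanol extracts was calibrated, and CHO wild-type uptake was subtracted. Data are percent of uptake without compound.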

SMILES | NORMALIZED SGLT1 ACTIVITY (%)
COc1cc(/C=C/C(=O)O)ccc1O | 147
CCOP(=S)(OCC)Oc1nc(Cl)c(Cl)cc1Cl | 35
CCCCC1C(=O)N(c2ccccc2)N(c2ccc(O)cc2)C1=O (stereo not drawn) | 109
Cc1ccsc1/C=C/C1=NCCCN1C.O=C(O)CC(O)(CC(=O)O)C(=O)O | 91
CN1CCN(CC/C=C2/c3ccccc3Sc3ccc(S(=O)(=O)N(C)C)cc32)CC1 | 116
CC(=O)O[C@H]1CC[C@@]2(C)C(C[C@@H](OC(C)=O)[C@@]3(C)C4=CC(=O)O[C@@H](c5ccoc5)[C@]4(C)CCC23)C1(C)C (stereo partly drawn) | 358
Cn1c(=O)c2c(ncn2CCCl)n(C)c1=O | 183
COc1ccc(C(c2ccc(OC)cc2)C(Cl)(Cl)Cl)cc1 | 42
COc1ccc(CCC(=O)c2c(O)cc(O[C@@H]3O[C@H](CO)C(O)[C@H](O)C3O[C@@H]3O[C@@H](C)[C@H](O)[C@@H](O)[C@H]3O)cc2O)cc1O (stereo partly drawn) | 143
CC(=O)O[C@@H]1C[C@@]2(C)[C@H](c3ccoc3)C[C@H]3O[C@]32[C@]2(C)C(=O)C(O)=C3C(C)(C)C(=O)C=C[C@]3(C)C12 (stereo partly drawn) | 104
CCCCCc1c2c(cc(O)c1C(=O)O)OC(=O)c1c(cc(OC)cc1C(=O)CCCC)O2 | 152
COc1c2c(cc3c1OCO3)CC[N+](C)=C2.[Cl-] | 98
COc1ccc2ccc(=O)oc2c1 | 130
CCC1(c2ccc(N)cc2)CCC(=O)NC1=O (stereo not drawn) | 108
CC1(C)CC[C@]2(C(=O)O)CC[C@]3(C)C(=CCC4[C@@]5(C)CC[C@@H](O)C(C)(C)C5CC[C@]43C)C2C1 (stereo partly drawn) | 133
CN1CCc2c(c3ccccc3n2Cc2ccccc2)C1.O=S(=O)(O)c1cccc2c(S(=O)(=O)O)cccc12 | 69
CNC(C)[C@@H]1CC[C@@H](N)[C@@H](OC2[C@@H](N)C[C@@H](N)[C@H](OC3OC[C@](C)(O)[C@H](NC)[C@H]3O)[C@H]2O)O1.O=S(=O)(O)O (stereo partly drawn) | 95
Oc1c(I)cc(I)c2cccnc12 | 97
ClC1=C(Cl)C2(Cl)C3C(Cl)C=CC3C1(Cl)C2(Cl)Cl (stereo not drawn) | 57
CCCCCCCCCCCCCCCC[N+](C)(C)C.[Br-] | 19
CN(C)C(=O)Oc1ccc[n+](C)c1.[Br-] | 105
COc1ccc(-c2cc(=O)c3c(O)cc(O[C@H]4O[C@H](CO[C@@H]5O[C@@H](C)[C@H](O)[C@@H](O)[C@H]5O)[C@@H](O)[C@H](O)[C@H]4O)cc3o2)cc1 | 121
CC(=O)CC1CCCCN1.Cl (stereo not drawn) | 86
COc1cc(OC)c2c(=O)c(-c3ccccc3)coc2c1 | 336
